Consider eight compounds from PubChem BioAssay (EPA / NIEHS).

Active and inactive are the calls of the source. How the source made its calls: active means hit-call score of the fitted dose curve at least 0.9, where 1 is the maximum; inactive means score below 0.9.

A short description of assay [1]: ATG_GLI_CIS: Attagene CIS-FACTORIAL HepG2 Assay for human Zinc Finger Protein GLI1 (AID 2282945). To be noted: HepG2, Attagene cis-factorial reporter mRNA, GLI element; actives raise or lower the signal. The method, boiled down: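 Transiently transfected HepG2 cells report endogenous transcription factor activity via cis-element-driven reporter units. After 24 h compound exposure, reporter mRNA was measured by RT-PCR with capillary electrophoresis; bidirectional fitting against DMSO baseline.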

Assay [2] is described as follows: ATG_GRE_CIS: Attagene CIS-FACTORIAL HepG2 Assay for human Glucocorticoid Response Elements (GRE) (AID 2282947). To be noted: HepG2 GRE cis-reporter, Attagene multiplex mRNA; actives raise or lower the signal. A digest of the protocol: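 Endogenous transcription factor activity is read through cis-element reporter constructs transiently transfected into HepG2 cells. After 24 h treatment, labelled RT-PCR products are resolved by capillary electrophoresis; DMSO sets baseline for bidirectional curve fitting.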

Assay [3] in a line: ATG_ISRE_CIS: Attagene CIS-FACTORIAL HepG2 Assay for human Interferon Regulatory Factor 1 (IRF1) binding to an Interferon-Stimulated Response Element (ISRE) (AID 2282948). As to conditions: HepG2 ISRE cis-reporter (Attagene), mRNA transcription readout; actives raise or lower the signal. A digest of the protocol: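 Transfected HepG2 (multiple reporter transcription units, cis elements) dosed 24 h. RNA → oligo(dT) RT → PCR → 6-FAM primer extension → HpaI → CE. DMSO = negative control/baseline.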

A short description of assay [4]: ATG_M_32_CIS: Attagene CIS-FACTORIAL HepG2 Assay for M32 Transcription Factor (Internal Marker) (AID 2282949).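 Further: background control marker of the multiplexed CIS panel rather than a real target.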 To be noted: HepG2 Attagene cis-factorial M32 reporter, mRNA; actives raise or lower the signal. The method, boiled down: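 Internal background marker read-out: RT-PCR/capillary electrophoresis fluorescence of reporter transcripts from transiently transfected HepG2 cells after 24 h chemical exposure. Activity fitted bidirectionally relative to DMSO negative control.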

A short description of assay [5]: ATG_M_06_CIS: Attagene CIS-FACTORIAL HepG2 Assay for M06 Transcription Factor (Internal Marker) (AID 2282950). As to conditions: HepG2 Attagene CIS-FACTORIAL M06 internal marker reporter; actives raise or lower the signal. A digest of the protocol: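 Read-out is fluorescence of labelled reporter cDNA fragments resolved by capillary electrophoresis after RT-PCR. Cells: HepG2 carrying transfected cis-promoter reporter units, treated 24 h. Gain or loss of signal fitted relative to DMSO.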

The target of assay [6] is Hypoxia-inducible factor 1-alpha (Homo sapiens) (UniProt Q16665). Put plainly: ATG_HIF1a_CIS: Attagene CIS-FACTORIAL HepG2 Assay for human Hypoxia Inducible Factor 1 (HIF1A) (AID 2282951). To be noted: HepG2 Attagene cis-factorial HIF1a reporter transcription; actives raise or lower the signal. A digest of the protocol:
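In this multiplexed cell assay, HepG2 cells bearing transfected cis reporters are dosed for 24 h and reporter mRNA is read by RT-PCR plus capillary electrophoresis; signal increases and decreases are both scored against DMSO.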

Assay [7] deals with Hepatocyte nuclear factor 6 (Homo sapiens) (UniProt Q9UBC0). As to the kind of experiment: ATG_HNF6_CIS: Attagene CIS-FACTORIAL HepG2 Assay for human Hepatocyte Nuclear Factor 6 (HNF6) (AID 2282952). To be noted: HepG2 Attagene cis-factorial HNF6 reporter transcription; actives raise or lower the signal. A digest of the protocol:
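HepG2 cells transiently transfected with cis-element-driven multiple reporter transcription units, dosed 24 h; reporter mRNA quantified by RT-PCR, FAM primer extension, HpaI digestion and capillary electrophoresis; bidirectional fit versus DMSO baseline.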

Assay [8] addresses Heat shock factor protein 1 (Homo sapiens) (UniProt Q00613). Put plainly: ATG_HSE_CIS: Attagene CIS-FACTORIAL HepG2 Assay for human Heat Shock Transcription Factor 1 (HSE) (AID 2282953). As to conditions: HepG2 HSE cis-reporter, Attagene RNA transcription; actives raise or lower the signal. A digest of the protocol: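 HepG2, transient MRTU transfection, cis-promoter reporters (endogenous TF activity). 24 h compound. RNA → oligo(dT) RT → PCR → 6-FAM primer extension → HpaI cut → CE. Bidirectional fit vs DMSO.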

The nature of assay [9]: ATG_MRE_CIS: Attagene CIS-FACTORIAL HepG2 Assay for human Metal Responsive Element (MRE) (AID 2282954). As to conditions: HepG2 MRE cis-reporter transcription, Attagene multiplex; actives raise or lower the signal. The method, boiled down:
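Fluorescent reporter fragments separated by capillary electrophoresis give mRNA induction for the MRE unit after 24 h treatment of transfected HepG2 cells. Endogenous transcription-factor activity is read; DMSO serves as negative control and baseline.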

Assay [10] can be described thus: ATG_PBREM_CIS: Attagene CIS-FACTORIAL HepG2 Assay for human Phenobarbital-responsive Enhancer Module (PBREM) (AID 2282955). To be noted: HepG2 PBREM cis-reporter, Attagene multiplexed transcription; actives raise or lower the signal. A digest of the protocol:
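After a 24 h incubation with test chemical, transfected HepG2 cells yield total RNA; reporter-specific RT-PCR products are fluorescently labelled, HpaI-digested and resolved by capillary electrophoresis against ROX size standards.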

Assay [11] deals with Paired box protein Pax-6 (Homo sapiens) (UniProt P26367). Put plainly: ATG_Pax6_CIS: Attagene CIS-FACTORIAL HepG2 Assay for human Paired Box 6 (PAX6) (AID 2282956). As to conditions: HepG2 CIS-FACTORIAL PAX6 reporter transcription, RNA readout; actives raise or lower the signal. A digest of the protocol:
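Transient MRTU transfection of HepG2 → compound exposure 24 h → TriZol RNA, oligo(dT) RT → PCR, 6-FAM primer extension, HpaI cut → capillary electrophoresis; activity fitted both directions against DMSO.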

Assay [12] is described as follows: ATG_PXRE_CIS: Attagene CIS-FACTORIAL HepG2 Assay for human Pregnane X Receptor Element (PXRE) (AID 2282957). As to conditions: HepG2 Attagene CIS-FACTORIAL PXRE reporter, mRNA; actives raise or lower the signal. A digest of the protocol:
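HepG2 cells transiently transfected with cis-regulated multiple reporter transcription units; endogenous factor activity measured as reporter mRNA 24 h after dosing. RT-PCR, fluorescent primer extension, HpaI digestion, capillary electrophoresis; bidirectional fit versus DMSO baseline.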

The nature of assay [13]: ATG_RORE_CIS: Attagene CIS-FACTORIAL HepG2 Assay for human RAR-related Orphan Receptor Element (RORE) (AID 2282959). As to conditions: HepG2 Attagene cis-factorial RORE reporter, mRNA; actives raise or lower the signal. The method, boiled down:
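Fluorescence intensity of reporter-specific cDNA fragments, separated by capillary electrophoresis, gives the signal. Source: HepG2 liver cells transiently transfected with cis-element reporters and exposed 24 h; DMSO-normalized bidirectional fit.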

Assay [14] can be described thus: ATG_Sox_CIS: Attagene CIS-FACTORIAL HepG2 Assay for human SRY-box transcription factor (SOX) (AID 2282960). As to conditions: HepG2 Attagene cis-factorial SOX reporter, mRNA; actives raise or lower the signal. A digest of the protocol:
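After 24 h of chemical treatment, transfected HepG2 reporter cells are lysed for total RNA. Transcript levels come from RT-PCR with labelled primer extension and capillary electrophoresis, analysed bidirectionally versus DMSO.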

The target of assay [15] is Transcription factor Sp1 (Homo sapiens) (UniProt P08047). As to the kind of experiment: ATG_Sp1_CIS: Attagene CIS-FACTORIAL HepG2 Assay for human Specificity Protein 1 (Sp1) (AID 2282961). To be noted: HepG2 Sp1 cis-reporter transcription, actives raise or lower the signal. A digest of the protocol:
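Sp1-driven reporter mRNA, read as capillary electrophoresis fluorescence after RT-PCR, in transiently transfected HepG2 cells dosed for 24 h; signal change in either direction relative to DMSO.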

A short description of assay [16]: ATG_SREBP_CIS: Attagene CIS-FACTORIAL HepG2 Assay for human Sterol Regulatory Element Binding (SREBP) (AID 2282962). To be noted: HepG2 Attagene cis-factorial SREBP reporter, mRNA; actives raise or lower the signal. A digest of the protocol:
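Transfected HepG2 (cis-regulated reporter library, endogenous TFs) → compound 24 h → total RNA → oligo(dT) RT → reporter-specific PCR → FAM primer extension, HpaI cut → CE fluorescence. Fit bidirectional vs DMSO.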

For assay [17], the target named is Signal transducer and activator of transcription 3 (Homo sapiens) (UniProt P40763). As to the kind of experiment: ATG_STAT3_CIS: Attagene CIS-FACTORIAL HepG2 Assay for human Signal Transducer and Activator of Transcription 3 (STAT3) (AID 2282963). To be noted: HepG2, Attagene cis-factorial STAT3 reporter transcription; actives raise or lower the signal. The method, boiled down: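 Values derive from bidirectional fits relative to DMSO of reporter mRNA levels, measured by RT-PCR with capillary electrophoresis, in HepG2 cells carrying transiently transfected cis-regulated reporter units and exposed 24 h.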
Sequence of Signal transducer and activator of transcription 3 (Homo sapiens) (P40763 whole entry, looked up): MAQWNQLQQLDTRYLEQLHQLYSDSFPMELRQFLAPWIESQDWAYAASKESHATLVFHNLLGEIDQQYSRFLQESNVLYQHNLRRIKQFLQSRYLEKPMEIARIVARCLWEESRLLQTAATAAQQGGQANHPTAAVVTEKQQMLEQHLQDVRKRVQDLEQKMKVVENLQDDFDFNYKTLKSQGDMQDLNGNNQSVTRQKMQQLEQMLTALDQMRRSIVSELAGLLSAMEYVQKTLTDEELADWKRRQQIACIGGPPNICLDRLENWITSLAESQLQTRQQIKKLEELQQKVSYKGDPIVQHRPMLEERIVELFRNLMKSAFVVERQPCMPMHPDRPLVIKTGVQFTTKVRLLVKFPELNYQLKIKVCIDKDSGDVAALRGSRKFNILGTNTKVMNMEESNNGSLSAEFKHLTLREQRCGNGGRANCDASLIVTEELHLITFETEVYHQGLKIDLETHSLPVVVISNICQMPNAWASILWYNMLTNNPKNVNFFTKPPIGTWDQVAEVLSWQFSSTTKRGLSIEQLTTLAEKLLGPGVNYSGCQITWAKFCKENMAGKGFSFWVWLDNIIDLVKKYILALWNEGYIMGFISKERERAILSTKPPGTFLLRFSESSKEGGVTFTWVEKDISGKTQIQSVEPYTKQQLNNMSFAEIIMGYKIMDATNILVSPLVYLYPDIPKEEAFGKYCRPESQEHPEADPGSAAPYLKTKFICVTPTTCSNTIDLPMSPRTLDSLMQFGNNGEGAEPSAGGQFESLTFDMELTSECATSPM

Assay [18] is described as follows: ATG_TA_CIS: Attagene CIS-FACTORIAL HepG2 Assay for human TA Basal Promoter (AID 2282964). To be noted: HepG2 Attagene CIS-factorial TA basal promoter reporter; actives raise or lower the signal. A digest of the protocol: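 Read-out: fluorescent reporter-transcript fragments resolved by capillary electrophoresis after RT-PCR and HpaI digestion. Source: HepG2 cells carrying transiently transfected multi-reporter cis constructs, treated 24 h. Endpoint fitted bidirectionally relative to DMSO.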

Assay [19] is described as follows: ATG_PPRE_CIS: Attagene CIS-FACTORIAL HepG2 Assay for human Peroxisome Proliferator-activated Response Element (PPRE) (AID 2282958). To be noted: HepG2 PPRE cis-element reporter, Attagene transcription factor profiling; actives raise or lower the signal. The method, boiled down:
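Multiplexed reporter transcription units under cis-regulatory promoters were transfected into HepG2 cells to capture endogenous factor activity. A 24 h incubation preceded RNA isolation and fluorescent RT-PCR fragment analysis.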

Sequence of Hypoxia-inducible factor 1-alpha (Homo sapiens) (Q16665 whole entry, looked up): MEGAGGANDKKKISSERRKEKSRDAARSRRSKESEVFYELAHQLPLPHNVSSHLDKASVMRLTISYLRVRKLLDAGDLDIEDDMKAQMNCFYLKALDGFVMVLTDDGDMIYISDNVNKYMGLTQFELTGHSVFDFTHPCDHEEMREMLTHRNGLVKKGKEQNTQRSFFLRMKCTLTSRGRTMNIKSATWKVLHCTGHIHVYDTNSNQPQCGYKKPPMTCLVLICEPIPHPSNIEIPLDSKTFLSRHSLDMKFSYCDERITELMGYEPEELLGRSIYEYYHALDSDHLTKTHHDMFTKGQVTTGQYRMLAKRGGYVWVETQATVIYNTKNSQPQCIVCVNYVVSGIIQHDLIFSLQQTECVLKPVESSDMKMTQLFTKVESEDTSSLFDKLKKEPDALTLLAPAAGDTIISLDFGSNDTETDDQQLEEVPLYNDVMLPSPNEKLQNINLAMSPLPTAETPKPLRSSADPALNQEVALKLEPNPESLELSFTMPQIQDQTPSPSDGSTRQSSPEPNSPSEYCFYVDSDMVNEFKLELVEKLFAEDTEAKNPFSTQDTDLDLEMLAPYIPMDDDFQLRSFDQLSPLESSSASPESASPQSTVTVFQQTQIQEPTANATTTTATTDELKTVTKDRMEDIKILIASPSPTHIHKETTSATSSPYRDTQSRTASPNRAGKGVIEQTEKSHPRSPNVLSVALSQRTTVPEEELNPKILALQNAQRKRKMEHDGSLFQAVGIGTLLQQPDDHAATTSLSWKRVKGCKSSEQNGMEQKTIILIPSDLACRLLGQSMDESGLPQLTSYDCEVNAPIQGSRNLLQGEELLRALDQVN
Sequence of Paired box protein Pax-6 (Homo sapiens) (P26367 whole entry, looked up): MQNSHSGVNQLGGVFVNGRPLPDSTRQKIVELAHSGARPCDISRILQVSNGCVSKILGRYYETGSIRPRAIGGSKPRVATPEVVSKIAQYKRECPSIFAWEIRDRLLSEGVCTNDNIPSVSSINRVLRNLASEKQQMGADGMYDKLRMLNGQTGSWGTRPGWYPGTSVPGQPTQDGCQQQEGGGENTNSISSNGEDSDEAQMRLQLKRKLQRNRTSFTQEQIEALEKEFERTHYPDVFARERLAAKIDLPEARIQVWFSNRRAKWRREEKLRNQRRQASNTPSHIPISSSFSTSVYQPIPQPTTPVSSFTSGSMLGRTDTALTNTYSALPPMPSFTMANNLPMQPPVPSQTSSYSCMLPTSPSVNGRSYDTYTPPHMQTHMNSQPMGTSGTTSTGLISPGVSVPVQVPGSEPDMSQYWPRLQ
Sequence of Hepatocyte nuclear factor 6 (Homo sapiens) (Q9UBC0 whole entry, looked up): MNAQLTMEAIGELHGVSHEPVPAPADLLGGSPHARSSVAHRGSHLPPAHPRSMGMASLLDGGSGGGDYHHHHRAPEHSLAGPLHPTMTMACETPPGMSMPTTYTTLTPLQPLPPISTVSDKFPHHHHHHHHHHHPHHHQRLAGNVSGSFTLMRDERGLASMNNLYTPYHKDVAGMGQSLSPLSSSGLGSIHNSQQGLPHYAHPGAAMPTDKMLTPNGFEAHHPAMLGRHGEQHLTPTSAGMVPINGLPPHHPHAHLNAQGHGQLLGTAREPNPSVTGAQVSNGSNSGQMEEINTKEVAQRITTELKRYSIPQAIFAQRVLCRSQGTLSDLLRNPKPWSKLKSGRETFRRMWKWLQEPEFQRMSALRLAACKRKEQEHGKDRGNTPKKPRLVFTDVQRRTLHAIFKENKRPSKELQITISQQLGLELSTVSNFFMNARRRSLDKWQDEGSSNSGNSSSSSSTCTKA
Sequence of Heat shock factor protein 1 (Homo sapiens) (Q00613 whole entry, looked up): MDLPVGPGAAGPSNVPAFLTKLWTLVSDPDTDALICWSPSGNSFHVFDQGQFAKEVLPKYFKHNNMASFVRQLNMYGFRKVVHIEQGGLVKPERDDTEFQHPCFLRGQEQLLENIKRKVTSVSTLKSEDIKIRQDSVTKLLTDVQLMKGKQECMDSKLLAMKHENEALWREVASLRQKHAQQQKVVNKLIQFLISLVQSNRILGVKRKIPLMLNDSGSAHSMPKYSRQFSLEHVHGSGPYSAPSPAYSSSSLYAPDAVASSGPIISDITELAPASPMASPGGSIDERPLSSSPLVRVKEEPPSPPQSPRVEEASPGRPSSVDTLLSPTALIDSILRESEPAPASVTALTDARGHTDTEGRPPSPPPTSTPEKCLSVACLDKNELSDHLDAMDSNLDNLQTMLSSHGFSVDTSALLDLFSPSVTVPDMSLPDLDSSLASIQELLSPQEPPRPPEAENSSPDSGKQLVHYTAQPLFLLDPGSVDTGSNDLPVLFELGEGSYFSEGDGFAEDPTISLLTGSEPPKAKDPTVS
Sequence of Transcription factor Sp1 (Homo sapiens) (P08047 whole entry, looked up): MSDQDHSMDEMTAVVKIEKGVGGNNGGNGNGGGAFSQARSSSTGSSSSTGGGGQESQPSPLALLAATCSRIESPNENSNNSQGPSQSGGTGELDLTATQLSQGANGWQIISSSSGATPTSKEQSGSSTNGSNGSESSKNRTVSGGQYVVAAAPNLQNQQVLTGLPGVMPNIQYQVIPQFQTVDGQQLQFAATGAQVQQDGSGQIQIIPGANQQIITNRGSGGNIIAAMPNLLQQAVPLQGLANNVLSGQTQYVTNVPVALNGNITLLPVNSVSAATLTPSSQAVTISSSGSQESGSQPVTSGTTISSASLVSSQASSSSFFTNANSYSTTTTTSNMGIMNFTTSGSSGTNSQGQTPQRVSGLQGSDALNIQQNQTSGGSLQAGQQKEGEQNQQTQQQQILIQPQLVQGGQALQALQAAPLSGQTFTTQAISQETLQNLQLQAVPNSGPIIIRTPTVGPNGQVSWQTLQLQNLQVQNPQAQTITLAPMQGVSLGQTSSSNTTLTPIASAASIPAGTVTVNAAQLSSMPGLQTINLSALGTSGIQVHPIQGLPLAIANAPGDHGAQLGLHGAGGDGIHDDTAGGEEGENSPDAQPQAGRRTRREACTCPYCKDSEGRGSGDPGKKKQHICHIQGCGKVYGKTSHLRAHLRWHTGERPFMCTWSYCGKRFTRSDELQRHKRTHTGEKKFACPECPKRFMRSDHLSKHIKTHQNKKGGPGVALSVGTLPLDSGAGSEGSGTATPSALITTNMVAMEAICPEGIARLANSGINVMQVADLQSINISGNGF

As for `CCCCC(=O)O`, the result in [1], in assay [2], in assay [3], in assay [4], in assay [5] and in assay [6] was inactive. Further, the call in [7], in [8], in [9], in assay [10], in assay [11] and in assay [12] was inactive. For the same compound, the outcome in [13], in assay [14], in [15], in assay [16], in [17] and in assay [18] was inactive.

In the case of `CC(=O)OCC=C(C)C`, the compound was classed as inactive in [1], in [2], in assay [3], in [4], in [5] and in [6]. Besides, the compound was called inactive in assay [7], in [8], in [9], in [10], in assay [19] and in assay [14]. Besides, the compound was called inactive in [15], in assay [17] and in assay [18]. For the same compound, the AC50 in assay [12] was 52.1 µM (active).

For the compound `N#CC1(N)CCCCC1`, the outcome in assay [1], in assay [2], in [3], in assay [4], in [5] and in assay [6] was inactive. Further, the outcome in assay [7], in [8], in assay [9], in [10], in assay [11] and in [12] was inactive. For the same compound, the call in assay [13], in assay [14], in assay [15], in assay [17] and in [18] was inactive.

As to `COC(=O)c1ccc(C(=O)OC)c(C(=O)OC)c1`, the compound was classed as inactive in assay [1], in [2], in assay [3], in assay [4], in assay [5] and in assay [6]. Moreover, the outcome in [7], in [8], in [9], in assay [10], in [11] and in assay [12] was inactive. The call in [13], in [14], in [15], in assay [16], in assay [17] and in assay [18] was inactive.

In the case of `CC1(C)[C@@H]2CC[C@@]1(C)C(=O)C2`, the outcome in assay [1], in assay [2], in assay [3], in assay [4], in assay [5] and in assay [6] was inactive. In addition, the call in [7], in [8], in assay [9], in assay [10], in [12] and in [13] was inactive. In addition, the compound was classed as inactive in assay [14], in assay [15], in [16] and in assay [17].

With `O=C(O[C@@H]1Cc2c(O)cc(O)cc2O[C@@H]1c1cc(O)c(O)c(O)c1)c1cc(O)c(O)c(O)c1`, the result in assay [1], in [2], in assay [3], in [4], in assay [5] and in assay [7] was inactive. For the same compound, the compound was classed as inactive in assay [8], in [9], in assay [10], in assay [11], in assay [12] and in assay [14]. Further, the result in assay [15], in assay [17] and in [18] was inactive. The AC50 in assay [6] was 26.8 µM (active).

Turning to `CCCCOCCOC(=O)COc1ccc(Cl)cc1Cl`, the compound was called inactive in assay [1], in assay [2], in assay [3], in assay [4], in assay [5] and in assay [6]. Further, the outcome in assay [7], in assay [8], in assay [9], in assay [10], in [11] and in [13] was inactive. Also, the compound was called inactive in [14], in assay [15], in assay [16], in assay [17] and in assay [18]. Also, the AC50 in [12] was 39.9 µM (active).

For `Nc1nc(N)nc(-c2ccccc2)n1`, the compound was classed as inactive in assay [1], in [2], in assay [3], in [4], in assay [5] and in assay [6]. In addition, the call in [7], in [8], in assay [9], in [10], in assay [11] and in assay [12] was inactive. Moreover, the compound was classed as inactive in assay [14], in [15], in [16], in assay [17] and in assay [18].
